Screen size: about 5,500 compounds; about 2,000 (36%) were called active. About 18% were inconclusive and are not listed. No stated cut-off is given here; in the data, active means normalized growth mostly below about 0.91 (no sharp cut-off); inconclusive means no clear call, values can overlap the other calls; inactive means mostly above about 0.92. The list shows a part of the results.
Experiment: chemical genetic growth profiling, strain panel (AID 1159580);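 further: tested at 20 µM; growth read once vehicle control cultures reached saturation at 30 °C; 1 = growth at the plate median or of vehicle wells; lower values mean less growth of the strain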
Settings: S. cerevisiae deletion strains, growth OD

Measured: normalized growth

CNCCCC1c2ccccc2C=Cc2ccccc21
inactive: locus YAL013W, strain DEP1, active compounds read low 0.989 | locus YAL040C, strain CLN3, active compounds read low 1.08 | locus YCL061C, strain MRC1 (second series), active compounds read low 1 | locus YDR363W, strain ESC2, active compounds read low 1.03 | locus YER002W, strain NOP16, active compounds read low 1.01 | locus YHR030C, strain SLT2, active compounds read low 0.974 | locus YHR079C, strain IRE1, active compounds read low 0.965 | locus YJL095W, strain BCK1, active compounds read low 0.959 | locus YJR066W, strain TOR1, active compounds read low 0.954 | locus YJR075W, strain HOC1, active compounds read low 0.985 | locus YLR113W, strain HOG1, active compounds read low 0.956 | locus YMR307W, strain GAS1, active compounds read low 1 | locus YNL153C, strain GIM3, active compounds read low 1.02 | locus YNL175C, strain NOP13, active compounds read low 1.01 | locus YNL183C, strain NPR1, active compounds read low 0.924 | locus YNL197C, strain WHI3, active compounds read low 1.02 | locus YNL224C, strain SQS1, active compounds read low 1.06 | locus YOR083W, strain WHI5 (second series), active compounds read low 1.04 | locus YOR231W, strain MKK1, active compounds read low 0.976 | locus YPL055C, strain LGE1, active compounds read low 1 | locus YPL256C, strain CLN2, active compounds read low 0.945

From PubChem BioAssay AID1159580 (chemical genetic matrix, 2015)
